# Compound activity (PubChem)
# GBA activity: modulators of human glucocerebrosidase; 1.1% of 48,000 active; purified enzyme, resorufin glucoside fluorescence (screen aimed at inhibitors), 20 min; P04062; AID 360; Potency, µM; in the data active = potency below about 15 µM; inconclusive = mostly about 16 µM to 33 µM;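 note: the screen sought inhibitors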
# Target sequence (P04062 whole entry, looked up): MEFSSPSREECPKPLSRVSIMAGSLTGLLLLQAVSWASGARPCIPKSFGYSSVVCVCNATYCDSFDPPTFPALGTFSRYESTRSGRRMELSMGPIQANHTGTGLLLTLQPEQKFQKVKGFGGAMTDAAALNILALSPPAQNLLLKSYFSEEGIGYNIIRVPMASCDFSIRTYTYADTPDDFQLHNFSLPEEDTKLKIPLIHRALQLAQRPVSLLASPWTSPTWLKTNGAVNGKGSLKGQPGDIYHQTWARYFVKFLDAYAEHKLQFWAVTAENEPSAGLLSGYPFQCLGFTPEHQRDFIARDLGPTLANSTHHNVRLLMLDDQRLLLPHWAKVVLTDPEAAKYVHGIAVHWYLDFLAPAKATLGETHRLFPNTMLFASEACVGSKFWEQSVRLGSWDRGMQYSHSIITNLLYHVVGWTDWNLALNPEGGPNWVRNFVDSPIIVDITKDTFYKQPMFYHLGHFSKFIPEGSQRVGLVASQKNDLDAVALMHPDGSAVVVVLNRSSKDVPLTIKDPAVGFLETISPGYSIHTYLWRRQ
#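 Normal human glucocerebrosidase (0.2 nM final) was assayed with resorufin β-D-glucopyranoside (30 uM final) in 50mM citric acid/KH2PO4, 10mM sodium taurocholate, 0.01% tween-20, pH 5.9. Compounds were titrated; fluorescence (Ex 548, Em 600) read after 20 min at RT.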
# FLuc inh: inhibitors of firefly luciferase; AID 411; Potency, µM (doses to about 57.1 µM), for the others: top-dose activity change, negative = inhibition, actives largely listed as inhibitors; 2.2% of 72,000 active; purified firefly luciferase, luminescence, 8 min; P08659; note: % is set by controls: 0 for no effect and ±100 for the full control effect; nearly all actives have a fitted effect of over 40% in size
#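 Luminescence read-out after 8 min at room temperature; enzyme reaction used luciferin plus 10 uM ATP (linear range) in imidazole buffer pH 7.2 with KCl, MgCl2, Tween 20 and BSA. Each sample was run as a titration.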
# PK Bst: modulators of Bacillus stearothermophilus pyruvate kinase; purified pyruvate kinase, luminescence ATP production; ribose 5-phosphate activator present at AC10; Potency, µM; 1.2% of 51,000 active; AID 361; in the data active = potency below about 11 µM; inconclusive = mostly about 12 µM to 25 µM;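 the screen sought inhibitors and activators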;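 note: scaled between full activation by ribose 5 phosphate and full inhibition by luteolin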
# Caspase-1 inhib: allosteric or competitive inhibitors of human caspase-1; P29466; Caspase-1 enzyme, Ac-WEHD-AFC fluorogenic rate; Potency, µM (titrated, usually from 57.5 µM), for inactives: at the highest dose activity change, negative = inhibition, hits mostly inhibitors; 0.03% of 75,000 active; AID 900;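 note: plate controls were vehicle for no effect and no substrate for full effect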
# Casp7 inh: blocks human caspase-7 allosterically or competitively; P55210; recombinant caspase-7, Ac-DEVD-AFC fluorescence rate; Potency, µM (titrated, usually from 57.5 µM), for inactives: at the highest dose activity change, negative = inhibition, actives largely listed as inhibitors; 0.02% of 75,000 active; AID 889; active = well fitted inhibition curve with a large enough effect in the main read-out, with a control signal flat, not every such curve was filed as active; inconclusive = small, poorly fitted or top-dose-only effect, or a change in a side signal; note: % of control where 0% means no effect
# Starred values were filed as active, the others as inactive; i = inactive; ? = inconclusive; nt = no result shown; [ ] = another dose, or the depositor's remark. This is a sample that favours compounds with a hit; in the whole collection about 3.1% have one here. Unless noted, calls come from the whole dose curve; as a rule, active = well fitted inhibition curve with a large enough effect; inconclusive = small, poorly fitted or top-dose-only effect; inactive = flat fitted curve, though single readings scatter. Potency is the fitted concentration of half-maximal effect.
SMILES,GBA activity,FLuc inh,PK Bst,Caspase-1 inhib,Casp7 inh
O=C(NCCO)c1ccc(-n2c(=O)c(=O)[nH]c3ccccc32)cc1,nt,nt,nt,-2.0%,-0.7%
COc1ccc([C@@H](Nc2ccccn2)c2cc(C(C)(C)C)cc(C(C)(C)C)c2O)cc1,nt,-1.2%[11.4 µM],nt,0.0%[11.5 µM],-0.8%[11.5 µM]
Cn1cccc1C(=O)Nc1nc(-c2ccccn2)cs1,i,20µM*,i,3.3%,-8.6%
COC(=O)c1ccccc1NC(=O)Nc1nnc(N2CCCCC2C)s1 (centres undefined),nt,-0.6%,nt,-2.5%,-1.7%
S=C(c1ccc(-c2cc(Cl)ccc2Cl)o1)N1CCOCC1,nt,nt,nt,-3.2%,-2.6%
COC(=O)c1[nH]c2ccc(C)cc2c1NC(=O)CN1CCCc2ccccc21,>76.9,1.1%,9.14*,-4.5%,-5.1%
CCOC(=O)CSc1nnc(-c2ccccc2NC(=O)c2ccccc2)o1,8.26*,2.9%,>57,-0.5%,-1.2%
COc1ccc2c(c1OC)C(=O)N1c3ccccc3SC21 (centres undefined),nt,5.01µM*,i,nt,nt
CCOC(=O)C1CCCN(C(=O)c2cc(Nc3ccc(OC)c(OC)c3)nc3ccccc23)C1 (centres undefined),>76.9,15.8µM*,i,0.4%,-0.4%
C[C@H](C(=O)c1ccncc1)c1ccccn1,nt,0.7%[11.4 µM],nt,-3.0%[11.5 µM],2.0%[11.5 µM]
Cc1cc(NC(=O)c2ccccc2)ncc1NC(=O)c1ccco1,>76.9,25.1µM*,i,-1.8%,-0.8%
c1ccc2c(N3CCCCC3)nc(N3CCCC3)nc2c1,i,3.7%,>57,-1.3%,-0.6%
COc1ccc(-c2cn3c4c(sc3n2)CCCC4)cc1,>76.9,0.631µM*,0.541*,-3.8%,-2.5%
O=C1NC(c2cccs2)Nc2sc3c(c21)CCCC3 (centres undefined),>76.9,-28.3%,2.89*,1.7%,-0.3%
O=C(Nc1ccc(N2CCN(C(=O)c3ccccc3)CC2)c(Cl)c1)c1ccc(Br)o1,nt,-0.9%[25.5 µM],>25.6,nt,nt
Nc1ncnc2c1ncn2[C@H]1O[C@@H](C(=O)OCCO)[C@@H](O)[C@H]1O,nt,2.8%[11.4 µM],nt,-2.4%[11.5 µM],1.7%[11.5 µM]
O=c1c2ccccc2sn1-c1cc(S(=O)(=O)N2CCOCC2)ccc1N1CCOCC1,?,12.6µM*,>57,-0.2%,-2.1%
O=Nc1c2nc3ccccc3n(O)c-2c2ccccc12,>76.9,-5.8%,7.25*,-13.5%,-11.4%
CCCC(=O)Nc1cnc(NC(=O)c2cccc(F)c2)cc1C,>76.9,25.1µM*,nt,0.9%,0.5%
Cc1cccc(C)c1OC[C@@H](N)C(C)C,nt,-0.2%,nt,-3.3%,0.1%
Cc1ccc(S(=O)(=O)N2CCC(C(=O)N[C@@H](C)C(=O)Nc3ccc4c(c3)OCO4)CC2)cc1,>76.9,0.2%,>57,0.4%,-2.3%
Cc1c(N=C/C=C/c2ccccc2)cnn1C,>76.9,15.8µM*,nt,-1.5%,-1.8%
CC(C)c1ccc(NC(=O)c2csnn2)cc1,i,5.01µM*,i,-0.3%,-2.3%
CN1CCC(=C2c3ccccc3Sc3ccccc32)CC1,nt,13.9%[25.5 µM],nt,-3.7%,-0.5%
CCc1nnc(NC(=O)CSc2nnc(-c3ccccc3NC(=O)c3ccccc3)o2)s1,>76.9,1.7%,>57,-2.1%,-0.2%
SMILES,GBA activity,FLuc inh,PK Bst,Caspase-1 inhib,Casp7 inh
COc1ccc2[nH]c(=O)c(C(c3nnnn3CC3CCCO3)N3CCc4ccccc4C3)cc2c1 (centres undefined),14.2*,-0.6%,>57,-7.2%,-5.6%
CC(C)(C)c1ccc(-c2cc(N)n[nH]2)cc1,nt,12.6µM*,nt,-4.4%,-3.9%
Nc1ncnc2c1ncn2[C@H]1O[C@@H](C(=O)O)[C@@H](O)[C@H]1O,nt,-0.6%[11.4 µM],nt,-0.8%[11.5 µM],0.0%[11.5 µM]
COc1ccc(CC(=O)N2CCN(c3ccccn3)CC2)cc1,>76.9,-1.3%,>57,1.0%,-1.2%
c1ccc(-c2nnc(N3CCN(c4ccccn4)CC3)c3ccccc23)cc1,13.6*,-2.1%,>57,-1.0%,-1.0%
O=C1C2=CC[C@@H]3C(=O)N(c4ccc(F)cc4F)C(=O)[C@H]3[C@H]2[C@H](O)[C@H]2O[C@H]12,nt,0.9%[11.4 µM],nt,-10.3%[11.5 µM],-11.2%[11.5 µM]
COc1cccc2sc(Nc3nnc(-c4ccccc4Cl)o3)nc12,nt,15.8µM*,nt,-14.0%,-23.6%
Cc1ccc2nc(SCC(=O)Nc3cc(C)on3)[nH]c2c1,>76.9,-2.6%,>57,-0.7%,-0.4%
Brc1ccc2[nH]c3nc(SCCN4CCOCC4)nnc3c2c1,9.59*,-1.8%,>57,1.1%,0.0%
COc1ccccc1CNc1ncnc2ccc(-c3ccccc3C#N)cc12,nt,-0.3%[2.29 µM],nt,-4.3%,-6.6%
C[C@@H](CN1CCC(Cc2ccccc2)CC1)[C@H](O)c1ccc(O)cc1,nt,2.1%,nt,0.6%,-1.1%
Cc1ccc(C(=O)Nc2ccc3c(c2)ncn3C)cc1,nt,25.1µM*,nt,0.4%,0.8%
CC1(C)CC(=O)c2sc(N3CCCCC3)nc2C1,>76.9,-8.7%,>57,0.6%,1.2%
Cc1ccc(S(=O)(=O)Nc2cc(C(=O)NCCN(C)C)ccc2N2CCCCC2)cc1,?,0.1%,nt,1.9%,-0.5%
c1ccc(-c2nnc(-c3ccccn3)nn2)nc1,>76.9,?,7.06*,-0.3%,0.3%
COc1ccc2c(c1)c(C(=O)N1CCN(C)CC1)c(C)n2-c1ccccc1,11.9*,2.2%,>57,-0.5%,0.1%
CCc1ccc2oc(-c3cc(N)cc(C)c3O)nc2c1,>76.9,2.51µM*,3.55*,-9.3%,-15.6%
COc1ccc(N2CCN(C(=O)c3sc4nc(-c5ccc(F)cc5)cn4c3C)CC2)cc1,nt,2.4%,nt,1.1%,-0.9%
N[C@@H](C(=O)O)[C@H](O)C(=O)O,nt,-2.0%,nt,nt,nt
Cc1ncn(-c2ccccc2O)c1C,nt,0.5%[11.4 µM],nt,1.2%[11.5 µM],-0.8%[11.5 µM]
COc1cccc(CNc2ccc(Br)cn2)c1O,nt,5.01µM*,i,nt,nt
C[C@@H]1/C=C\CC(=O)OC[C@H](C)C(=O)N[C@@H](Cc2ccccc2)C(=O)OC1,nt,-0.6%[11.4 µM],nt,-3.5%[11.5 µM],-0.2%[11.5 µM]
Clc1ccccc1-c1nc(-c2ccccc2)n[nH]1,>76.9,15.8µM*,i,-1.2%,2.6%
CC(C)C(O)(C(C)C)C(C)C,nt,2.9%[11.4 µM],nt,-0.1%[11.5 µM],3.8%[11.5 µM]
Cc1ccc(C(=O)NC(Cc2c[nH]c3ccccc23)C(=O)O)o1 (centres undefined),nt,2.6%,nt,-1.1%,-0.7%
SMILES,GBA activity,FLuc inh,PK Bst,Caspase-1 inhib,Casp7 inh
O=C(Nc1ccc(N2CCCC2)c(Cl)c1)c1ccco1,nt,5.01µM*,nt,?,-23.8%
O=C(Nc1ccc(F)cc1)N(Cc1ccco1)Cc1cc2cc3c(cc2[nH]c1=O)OCO3,11.2*,-1.3%,3.81*,-10.3%,-6.2%
CN(C)c1oc(-c2ccccc2F)nc1C#N,nt,0.2%,nt,1.1%,0.7%
c1ccc2nc(-c3nc4ccccc4o3)ccc2c1,?,1.26µM*,1.48*,-2.0%,-1.0%
Cc1oc(-c2nc3ccccc3n2C)cc1C(=O)c1ccccc1,>76.9,2.51µM*,3.41*,-9.6%,-10.6%
c1ccc(-n2nnc3c(N4CCOCC4)ncnc32)cc1,>76.9,5.01µM*,9.21*,0.2%,0.1%
COc1cccc(NC(=O)COc2ccccc2C(N)=O)c1,>76.9,7.94µM*,?,-0.9%,1.5%
Clc1ccc(OCc2nc(-c3ccccn3)no2)c(Br)c1,nt,2.51µM*,nt,-1.0%,-11.8%
